Assay results from the antibiotic and cytotoxicity screens of Wong et al. (2023).
Screen size: about 39,000 compounds; about 3,300 (8.5%) were called active. The entries come from a sample that favours actives as a whole.

System: HepG2
Assay: cytotoxicity call (relative viability < 0.9)
Conditions: 10 µM

SMILES | cytotoxicity call
C[C@@H]1CN([C@H](C)CO)C(=O)Cc2cc(NC(=O)CCCCCC(=O)Nc3ccccc3N)ccc2O[C@@H]1CN(C)Cc1ccc(Oc2ccccc2)cc1 | active
CC(C)NC(=O)Nc1ccc2c(c1)CC(=O)N([C@H](C)CO)C[C@H](C)[C@H](CN(C)S(=O)(=O)c1ccc(Cl)cc1)O2 | inactive
C[C@H]1CN([C@@H](C)CO)C(=O)c2cccc(NS(=O)(=O)c3ccc(Cl)cc3)c2O[C@@H]1CN(C)Cc1ccc(C(F)(F)F)cc1 | inactive
O=c1[nH]c(=O)c2[nH]c(=O)[nH]c2[nH]1 | inactive
COc1ccc(S(=O)(=O)N2C[C@H](O)COC[C@@H]3O[C@H](CC(=O)NCCCN(C)C)CC[C@H]32)cc1 | inactive
COCC(=O)N1C[C@H](C)[C@@H](OC)CN(C)C(=O)c2cc(NC(=O)c3ccc(F)cc3)ccc2OC[C@@H]1C | inactive
Nc1cccc(=O)[nH]1 | inactive
O=c1[nH]c(=O)c2ccccc2o1 | inactive
c1cn2c3c(n1)CCCc3c1cc(C3CCCCC3)ccc12 | inactive
C[C@@H]1CN([C@@H](C)CO)C(=O)c2cc(NC(=O)Nc3cccc4ccccc34)ccc2O[C@@H](C)CCCCO[C@@H]1CN(C)S(=O)(=O)c1cccs1 | inactive
C[C@@H]1CCCCO[C@@H](CN(C)C(=O)c2ccncc2)[C@@H](C)CN([C@H](C)CO)C(=O)c2cc(NC(=O)NC3CCCCC3)ccc2O1 | inactive
COc1ccc(S(=O)(=O)N(C)C[C@@H]2Oc3ccc(NC(=O)Nc4cc(Cl)cc(Cl)c4)cc3CC(=O)N([C@@H](C)CO)C[C@@H]2C)cc1Cl | active
Cc1noc(C)c1NC(=O)N(C)C[C@H]1Oc2ccc(NC(=O)Cn3cnnn3)cc2C(=O)N([C@@H](C)CO)C[C@@H]1C | inactive
COc1ccc2c3c(n(c2c1)C)[C@@H](CO)N(Cc1cc(cc(c1)OC)OC)C[C@]13CCN(CC1)S(=O)(=O)c1cn(cn1)C | inactive
COc1ccc(S(=O)(=O)N(C)C[C@@H]2OCCCC[C@H](C)Oc3ccc(NC(=O)Nc4ccccc4)cc3C(=O)N([C@H](C)CO)C[C@@H]2C)cc1 | inactive
C=CC[C@H](Nc1ccccc1C)c1ccc(Cl)cc1 | inactive
NC[C@H](O)c1ccc(O)c(O)c1 | active
C[C@H]1CN([C@@H](C)CO)C(=O)Cc2cc(NC(=O)Nc3ccc(F)cc3)ccc2O[C@H]1CN(C)Cc1ccc(-c2ccccc2)cc1 | active
C[C@H]1CCCCO[C@@H](CN(C)Cc2ccccc2)[C@@H](C)CN([C@@H](C)CO)C(=O)c2cc(NS(=O)(=O)c3cccs3)ccc2O1 | active
NNC(=O)CCCCCCC(=O)NO | inactive
C[C@@H]1CN([C@H](C)CO)C(=O)c2cccc(NS(C)(=O)=O)c2O[C@@H]1CN(C)C(=O)Nc1ccccc1 | inactive
CC(C)NC(=O)N(C)C[C@H]1Oc2ccc(NC(=O)Nc3ccc4c(c3)OCO4)cc2C(=O)N([C@@H](C)CO)C[C@@H]1C | inactive

SMILES | cytotoxicity call
CN1C(=O)c2cc(NC(=O)C3CCOCC3)ccc2OC[C@H]2O[C@H](CC(=O)NCCc3ccncc3)CC[C@H]21 | inactive
CNC[C@@H]1Oc2ccc(NC(=O)Cn3cnnn3)cc2C(=O)N([C@H](C)CO)C[C@@H]1C | inactive
C[C@@H]1CN([C@@H](C)CO)C(=O)CCCn2nncc2CO[C@H]1CN(C)C(=O)Nc1ccccc1C(F)(F)F | inactive
COCC(=O)Nc1ccc2c(c1)C(=O)N(C)[C@@H]1CC[C@H](CC(=O)NC3Cc4ccccc4C3)O[C@H]1CO2 | inactive
C[C@@H]1CCCCO[C@@H](CN(C)Cc2ccc(C(F)(F)F)cc2)[C@@H](C)CN([C@@H](C)CO)C(=O)c2cc(NC(=O)Cc3ccccc3)ccc2O1 | active
Cc1noc(C)c1NC(=O)Nc1cccc2c1O[C@H](CN(C)S(C)(=O)=O)[C@H](C)CN([C@@H](C)CO)C2=O | inactive
Cc1cc(C(=O)NCc2cc3n(n2)CCN(S(C)(=O)=O)C3)nc(C)n1 | inactive
CC(C)NC(=O)Nc1ccc2c(c1)CC(=O)N([C@H](C)CO)C[C@H](C)[C@H](CN(C)S(=O)(=O)c1ccccc1)O2 | inactive
O=C(C[C@@H]1C[C@@H]2c3cc(NC(=O)NC4CCCC4)ccc3O[C@@H]2[C@@H](CO)O1)NCc1ccc(-c2ccccc2)cc1 | inactive
C[C@H]1CN([C@@H](C)CO)C(=O)c2cccc(NC(=O)C3CC3)c2O[C@H]1CN(C)S(=O)(=O)c1cn(C)cn1 | inactive
C[C@@H]1CCCCO[C@@H](CN(C)Cc2ccc(Cl)c(Cl)c2)[C@@H](C)CN([C@H](C)CO)C(=O)c2cc(NC(=O)c3ccccc3)ccc2O1 | inactive
C[C@H]1CN([C@@H](C)CO)C(=O)Cc2cc(NC(=O)Nc3cccc4ccccc34)ccc2O[C@H]1CN(C)C(=O)Nc1ccc(C(F)(F)F)cc1 | inactive
COc1cc(OC)c2c(c1Cl)OC1(C2=O)C(O)=CC(=O)CC1C (stereo unspecified) | inactive
O=C(CCCCCCC(=O)Nc1ccc([C@H]2O[C@@H](CSc3nc(-c4ccccc4)c(-c4ccccc4)o3)C[C@H](c3ccc([N+](=O)[O-])cc3)O2)cc1)NO | active
Cc1noc(C)c1C(=O)OCC(=O)NC1CC1 | inactive
CC(C)NC(=O)N(C)C[C@H]1Oc2c(NS(=O)(=O)c3cn(C)cn3)cccc2C(=O)N([C@@H](C)CO)C[C@@H]1C | inactive
COc1ccc(NC(=O)N(C)C[C@H]2OCCCC[C@H](C)Oc3ccc(NS(=O)(=O)c4ccc(F)cc4)cc3C(=O)N([C@H](C)CO)C[C@@H]2C)cc1 | inactive
CCS(=O)(=O)N1C[C@]2(C1)CN([C@@H](CO)c1[nH]c3cc(ccc3c12)OC)S(=O)(=O)c1cccc(c1)OC | inactive
O=C(C[C@@H]1C=C[C@@H](NS(=O)(=O)c2ccccc2)[C@@H](CO)O1)NCc1ccncn1 | inactive
C[C@@H]1CCCCO[C@H](CN(C)Cc2ccc(Cl)c(Cl)c2)[C@H](C)CN([C@@H](C)CO)C(=O)c2cc(NC(=O)Nc3ccc(F)cc3)ccc2O1 | inactive
C[C@@H]1CN([C@H](C)CO)C(=O)c2cc(NC(=O)Cc3cn(C)c4ccccc34)ccc2O[C@@H]1CN(C)Cc1ccc(-c2ccccc2)cc1 | inactive
COc1ccc2c3c([nH]c2c1)[C@H](CO)N(C[C@]13CN(C1)S(=O)(=O)c1ccccc1)C(=O)c1cnccn1 | inactive

SMILES | cytotoxicity call
C[C@@H]1CN([C@H](C)CO)C(=O)c2cc(NC(=O)Nc3ccccc3)ccc2O[C@@H](C)CCCCO[C@@H]1CN(C)C(=O)C1CCCCC1 | inactive
O=C(C[C@@H]1C[C@H]2c3cc(NC(=O)c4ccc5c(c4)OCO5)ccc3O[C@H]2[C@H](CO)O1)NCc1ccc(Oc2ccccc2)cc1 | inactive
COc1cccc(NC(=O)N2C[C@@H](O)COC[C@H]3O[C@@H](CC(=O)NCc4ccccc4F)CC[C@@H]32)c1 | inactive
C[C@H]1CN([C@@H](C)CO)C(=O)c2cccc(NS(=O)(=O)c3ccc(F)cc3)c2O[C@H]1CN(C)C(=O)Nc1ccc(C(F)(F)F)cc1 | inactive
C[C@@H]1CN([C@H](C)CO)C(=O)c2cc(NS(=O)(=O)c3ccc(Cl)cc3)ccc2O[C@@H]1CN(C)C(=O)Nc1ccc(C(F)(F)F)cc1 | active
CN1[C@@H]2c3ccc(-c4ccccc4)c(=O)n3C[C@H]1[C@H](CO)[C@H]2C(=O)NCCCN1CCOCC1 | inactive
C[C@@H]1CCCCO[C@H](CN(C)Cc2ccc(Cl)c(Cl)c2)[C@H](C)CN([C@@H](C)CO)C(=O)c2cc(NC(=O)Cc3ccccc3)ccc2O1 | inactive
NCCn1nc([C@H]2CCN(C(=O)c3csc4c3CCCC4)C2)c2nccnc21 | inactive
C[C@H]1CCCCO[C@@H](CN(C)C(=O)Nc2ccc(F)cc2)[C@@H](C)CN([C@@H](C)CO)C(=O)c2cc(NC(=O)Nc3ccc(C(F)(F)F)cc3)ccc2O1 | inactive
C[C@@H]1CCCCO[C@@H](CN(C)CC2CCCCC2)[C@H](C)CN([C@H](C)CO)C(=O)c2cc(NC(=O)Nc3ccc(C(F)(F)F)cc3)ccc2O1 | active
C[C@@H]1CN([C@@H](C)CO)C(=O)c2cc(NC(=O)Nc3ccc4c(c3)OCO4)ccc2O[C@@H](C)CCCCO[C@@H]1CN(C)CC1CCCCC1 | inactive
C[C@@H]1CN([C@H](C)CO)C(=O)Cc2cc(NS(=O)(=O)c3ccccc3)ccc2O[C@H]1CN(C)Cc1ccc(-c2ccccc2)cc1 | inactive
COCC(=O)N1CC[C@]2(CC1)CN([C@@H](CO)c1c2c2ccc(cc2n1C)OC)C(=O)Cc1ccccc1 | inactive
Cn1c(=O)c2[nH]c(-[n+]3ccc(C(=O)O)cc3)nc2n(C)c1=O | active
C[C@@H]1CN([C@H](C)CO)C(=O)c2cc(NC(=O)C3CC3)ccc2O[C@@H]1CN(C)S(=O)(=O)c1ccc(Cl)cc1 | inactive
C[C@@H]1CN([C@@H](C)CO)C(=O)c2cc(NC(=O)CCCN(C)C)ccc2O[C@@H]1CN(C)Cc1ccc(C(=O)O)cc1 | inactive
COc1cccc(S(=O)(=O)N(C)C[C@H]2Oc3ncc(C#CCC(C)C)cc3C(=O)N([C@@H](C)CO)C[C@@H]2C)c1 | inactive
C[C@H]1CN([C@@H](C)CO)C(=O)c2cccc(NC(=O)c3ccc(-c4nccs4)cc3)c2O[C@@H]1CN(C)C(=O)Nc1ccc(F)cc1 | inactive
CS(=O)(=O)Nc1ccc2c(c1)[C@@H]1C[C@H](CC(=O)NCC3CC3)O[C@@H](CO)[C@@H]1O2 | inactive
COc1ccc(CN(C)C[C@@H]2OCCCC[C@@H](C)Oc3ccc(NC(=O)Nc4ccc(F)cc4)cc3C(=O)N([C@H](C)CO)C[C@@H]2C)cc1 | inactive
C[C@]1(C(=O)NCC(F)(F)F)c2ccccc2C(=O)N(Cc2cc(F)cc(C(F)(F)F)c2)[C@H]1c1ccc(CO)cc1 | inactive
CCn1cc(-c2ccc3ccccc3n2)c(=S)c2ccccc21 | active
